PubChem BioAssay (Tox21)
Several values for one entry are separate records, joined by “and”; a condition that tells them apart may be missing. Equal values may be shown once. Some structures have more than one record in an assay (separate samples or runs), and their calls can disagree. Activity calls are given as the source filed them. Where a call stands in place of a potency, no number is given. Unless noted, calls come from the whole dose curve; as a rule, active = well fitted curve in the direction sought with a large enough effect in the repeat runs; inconclusive = weak or mixed curves; inactive = no such curve, though single readings can be large; an effect the other way counts as inactive or inconclusive.

What was measured:
[1] = qHTS assay to identify small molecule antagonists of the glucocorticoid receptor (GR) signaling pathway - cell viability counter screen (AID 720693); note: nearly all actives have a fitted effect of over 55% in size
[2] = qHTS assay for identifying genotoxic compounds that show differential cytotoxicity against isogenic chicken DT40 cell lines with known DNA damage response pathways - wild type cell line (AID 743012); note: nearly all actives have a fitted effect of over 60% in size; note: potency is the fitted concentration of half-maximal effect
How it was run: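 Cells (DT40 wild type, 300/well) are treated with DMSO-dissolved compounds after a ~0.5 h pre-incubation and kept 40 h at 37 C/5% CO2. Viability is then measured by CellTiter-Glo luminescence following 30 min at room temperature.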

[3] = qHTS assay for identifying genotoxic compounds that show differential cytotoxicity against isogenic chicken DT40 cell lines with known DNA damage response pathways - Rev3 mutant cell line (AID 743014); note: nearly all actives have a fitted effect of over 55% in size; note: potency is the fitted concentration of half-maximal effect
[4] = qHTS assay for identifying genotoxic compounds that show differential cytotoxicity against isogenic chicken DT40 cell lines with known DNA damage response pathways - Rad54/Ku70 mutant cell line (AID 743015); note: nearly all actives have a fitted effect of over 60% in size; note: potency is the fitted concentration of half-maximal effect
[5] = qHTS assay to identify small molecule antagonists of the androgen receptor (AR) signaling pathway - cell viability counter screen (AID 743033; note: nearly all actives have a fitted effect of over 45% in size; note: potency is the fitted concentration of half-maximal effect)
[6] = qHTS assay to identify small molecule antagonists of the androgen receptor (AR) signaling pathway using the MDA cell line - cell viability counter screen (AID 743041; note: nearly all actives have a fitted effect of over 45% in size; note: potency is the fitted concentration of half-maximal effect)
How it was run: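 MDA-kb2 AR-luc cells (MMTV-luciferase, AR/GR responsive) treated with compounds plus R1881 agonist for 16 h at 37C. CellTiter-Fluor added at 15.5 h; fluorescence read after 30 min in the same wells.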

[7] = qHTS assay to identify small molecule antagonists of the thyroid receptor (TR) signaling pathway - cell viability counter screen (AID 743064); note: nearly all actives have a fitted effect of over 50% in size; note: potency is the fitted concentration of half-maximal effect
How it was run: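 GH3.TRE-Luc rat pituitary cells carrying a TRE-luciferase reporter were treated with compound plus 1 nM T3 (final) for 23.5 h at 37 °C. Viability was then read in the same wells by CellTiter-Fluor fluorescence after a further 30 min.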

[8] = qHTS assay to identify small molecule antagonists of the estrogen receptor alpha (ER-alpha) signaling pathway - cell viability counter screen (AID 743074; calls by dose curve;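 note: HEK293 cells carrying ER-alpha-UAS-bla reporter stimulated with 17beta-estradiol; nearly all actives have a fitted effect of over 45% in size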; note: potency is the fitted concentration of half-maximal effect)
[9] = qHTS assay to identify small molecule antagonists of the estrogen receptor alpha (ER-alpha) signaling pathway using the BG1 cell line - cell viability counter screen (AID 743081);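 note: compound given together with 17beta-estradiol as the ER stimulus; nearly all actives have a fitted effect of over 45% in size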
Aromatase (Homo sapiens) = Aromatase (Homo sapiens) (UniProt P11511); experiment: qHTS assay to identify aromatase inhibitors (AID 743083); note: nearly all actives have a fitted effect of over 55% in size; note: potency is the fitted concentration of half-maximal effect
Sequence of Aromatase (Homo sapiens) (P11511 whole entry, looked up): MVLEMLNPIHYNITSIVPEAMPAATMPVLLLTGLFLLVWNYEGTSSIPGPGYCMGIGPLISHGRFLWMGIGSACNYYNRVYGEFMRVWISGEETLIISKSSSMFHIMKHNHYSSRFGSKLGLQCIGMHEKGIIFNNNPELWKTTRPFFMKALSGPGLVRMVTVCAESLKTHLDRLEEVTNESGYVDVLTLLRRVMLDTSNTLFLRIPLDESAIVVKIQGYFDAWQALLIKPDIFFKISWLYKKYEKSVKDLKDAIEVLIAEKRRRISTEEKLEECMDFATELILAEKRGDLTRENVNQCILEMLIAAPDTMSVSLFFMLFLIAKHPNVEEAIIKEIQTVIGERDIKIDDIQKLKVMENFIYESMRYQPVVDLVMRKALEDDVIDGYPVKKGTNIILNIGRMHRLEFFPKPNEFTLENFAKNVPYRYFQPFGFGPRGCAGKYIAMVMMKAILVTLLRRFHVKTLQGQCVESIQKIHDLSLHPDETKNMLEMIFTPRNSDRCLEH

[10] = qHTS assay to identify aromatase inhibitors - cell viability counter screen (AID 743084);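 note: cells stimulated with testosterone during compound exposure; nearly all actives have a fitted effect of over 55% in size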; note: potency is the fitted concentration of half-maximal effect
[11] = target: Androgen receptor (Homo sapiens) (UniProt P10275); experiment: qHTS assay to identify small molecule antagonists of the androgen receptor (AR) signaling pathway (AID 743035; active = well fitted inhibition curve with a large enough effect in the signal ratio in the repeat runs, not every such curve was filed as active; inconclusive = weak or mixed curves, or effect the other way; inactive = no such curve, though single readings can be large or run the other way; the % refers to the signal ratio)
Sequence of Androgen receptor (Homo sapiens) (P10275 whole entry, looked up): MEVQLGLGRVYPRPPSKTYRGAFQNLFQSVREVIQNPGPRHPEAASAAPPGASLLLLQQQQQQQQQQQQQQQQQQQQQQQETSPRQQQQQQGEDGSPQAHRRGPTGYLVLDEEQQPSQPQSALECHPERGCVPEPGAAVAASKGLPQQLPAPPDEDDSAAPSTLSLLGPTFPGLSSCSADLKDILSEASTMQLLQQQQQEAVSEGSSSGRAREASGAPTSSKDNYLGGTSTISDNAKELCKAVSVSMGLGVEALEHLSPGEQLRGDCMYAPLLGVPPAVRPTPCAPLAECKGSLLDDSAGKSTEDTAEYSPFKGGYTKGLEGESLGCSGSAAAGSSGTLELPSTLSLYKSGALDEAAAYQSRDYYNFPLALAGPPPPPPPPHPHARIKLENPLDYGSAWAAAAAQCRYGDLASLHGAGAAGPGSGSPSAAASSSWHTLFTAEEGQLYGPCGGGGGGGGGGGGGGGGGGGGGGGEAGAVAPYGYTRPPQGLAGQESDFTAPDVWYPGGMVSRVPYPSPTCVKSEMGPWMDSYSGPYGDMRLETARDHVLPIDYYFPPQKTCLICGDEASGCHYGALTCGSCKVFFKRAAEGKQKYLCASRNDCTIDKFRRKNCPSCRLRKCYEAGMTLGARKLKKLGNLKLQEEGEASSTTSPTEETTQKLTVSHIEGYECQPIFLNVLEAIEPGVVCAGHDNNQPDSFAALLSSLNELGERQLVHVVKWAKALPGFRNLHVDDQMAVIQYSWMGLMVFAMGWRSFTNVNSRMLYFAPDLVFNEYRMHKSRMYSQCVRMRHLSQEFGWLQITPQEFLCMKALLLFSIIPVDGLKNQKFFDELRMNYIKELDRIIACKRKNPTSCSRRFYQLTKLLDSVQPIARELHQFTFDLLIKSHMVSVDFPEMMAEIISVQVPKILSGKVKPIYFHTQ
How it was run: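 Antagonism is scored as loss of R1881-driven beta-lactamase reporter expression in HEK293 cells carrying the reporter under a UAS element, after 16 h co-treatment at 37C and a 2 h room-temperature FRET substrate read.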

[12] = target: Androgen receptor (Homo sapiens) (UniProt P10275); experiment: qHTS assay to identify small molecule agonists of the androgen receptor (AR) signaling pathway (AID 743036; active = well fitted activation curve with a large enough effect in the signal ratio in the repeat runs, with a control signal flat, not every such curve was filed as active; inconclusive = weak or mixed curves, or effect the other way; inactive = no such curve, though single readings can be large or run the other way; the % refers to the signal ratio)
How it was run: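 HEK293 cells stably carrying a UAS-driven beta-lactamase reporter (GeneBLAzer AR-UAS-bla-GripTite) were plated at 2,000 cells/well, rested 4 h at 37C, then exposed to compounds in DMSO for 16 h. LiveBLAzer B/G FRET substrate was added for 2 h at room temperature; fluorescence read.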

[13] = target: Androgen receptor (Homo sapiens) (UniProt P10275); experiment: qHTS assay to identify small molecule antagonists of the androgen receptor (AR) signaling pathway using the MDA cell line (AID 743042; note: nearly all actives have a fitted effect of over 55% in size)
How it was run: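 MDA-kb2 breast carcinoma cells carrying MMTV-luciferase (AR/GR responsive) were co-treated with compounds and the agonist R1881 for 16 h at 37C. Inhibition read as ONE-Glo luminescence; CellTiter-Fluor fluorescence measured in parallel for cytotoxicity.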

[14] = qHTS assay to identify small molecule antagonists of the thyroid receptor (TR) signaling pathway (AID 743065); note: nearly all actives have a fitted effect of over 55% in size; note: potency is the fitted concentration of half-maximal effect
How it was run: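 GH3.TRE-Luc rat pituitary cells (two TREs driving luciferase) were dosed with compound, then stimulated with 1 nM T3 (final) for 23.5 h at 37 C. ONE-Glo luminescence was the read-out, with CellTiter-Fluor fluorescence as the cytotoxicity counter-screen.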

[15] = system: thyroid hormone receptor (rat, GH3 cells); experiment: qHTS assay to identify small molecule agonists of the thyroid receptor (TR) signaling pathway (AID 743066; calls by dose curve; note: potency is the fitted concentration of half-maximal effect)
[16] = target: Estrogen receptor (Homo sapiens) (UniProt P03372); experiment: qHTS assay to identify small molecule antagonists of the estrogen receptor alpha (ER-alpha) signaling pathway (AID 743069; active = well fitted curve in the direction sought with a large enough effect in the signal ratio in the repeat runs, not every such curve was filed as active; inconclusive = weak or mixed curves, or effect the other way; inactive = no such curve, though single readings can be large or run the other way; the % refers to the signal ratio; note: potency is the fitted concentration of half-maximal effect)
Sequence of Estrogen receptor (Homo sapiens) (P03372 whole entry, looked up): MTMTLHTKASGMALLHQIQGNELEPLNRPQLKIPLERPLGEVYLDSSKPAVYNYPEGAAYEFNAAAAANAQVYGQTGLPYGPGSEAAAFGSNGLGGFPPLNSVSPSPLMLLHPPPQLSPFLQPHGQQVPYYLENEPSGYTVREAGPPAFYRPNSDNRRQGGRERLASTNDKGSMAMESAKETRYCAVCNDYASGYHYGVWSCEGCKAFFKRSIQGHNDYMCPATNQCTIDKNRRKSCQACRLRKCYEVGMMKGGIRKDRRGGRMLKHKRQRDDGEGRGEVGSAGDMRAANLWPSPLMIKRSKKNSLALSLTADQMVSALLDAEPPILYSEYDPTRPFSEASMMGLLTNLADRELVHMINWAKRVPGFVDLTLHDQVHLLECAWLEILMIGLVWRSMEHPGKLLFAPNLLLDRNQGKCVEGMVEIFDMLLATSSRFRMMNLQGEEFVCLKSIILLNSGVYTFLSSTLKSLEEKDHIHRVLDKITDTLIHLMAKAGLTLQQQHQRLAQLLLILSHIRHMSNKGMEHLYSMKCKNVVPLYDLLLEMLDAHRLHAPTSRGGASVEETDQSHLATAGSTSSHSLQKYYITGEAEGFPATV
How it was run: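 HEK293 ER-alpha-UAS-bla GripTite cells, held overnight in 2% charcoal-stripped FBS, 5,000 cells/well, preincubated 4 h, then compound plus 17beta-estradiol for 18 h at 37C. Beta-lactamase read by LiveBLAzer B/G FRET substrate, 2 h at room temperature.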

[17] = target: Estrogen receptor (Homo sapiens) (UniProt P03372); experiment: qHTS assay to identify small molecule agonists of the estrogen receptor alpha (ER-alpha) signaling pathway (AID 743075; calls by dose curve; note: potency is the fitted concentration of half-maximal effect)
[18] = target: Estrogen receptor (Homo sapiens) (UniProt P03372); experiment: qHTS assay to identify small molecule agonists of the estrogen receptor alpha (ER-alpha) signaling pathway using the BG1 cell line (AID 743079); note: nearly all actives have a fitted effect of over 20% in size; note: potency is the fitted concentration of half-maximal effect
[19] = qHTS assay to identify small molecule antagonists of the estrogen receptor alpha (ER-alpha) signaling pathway using the BG1 cell line (AID 743080; calls by dose curve;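 note: BG1 cells stimulated with 17beta-estradiol alongside compound; nearly all actives have a fitted effect of over 25% in size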; note: potency is the fitted concentration of half-maximal effect); settings: BG1Luc4E2 ERE-luciferase antagonist mode, luminescence; activity change, negative = inhibition: at 70.3 µM (top of the series)
How it was run: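 After 5 days in phenol-red-free 10% charcoal-stripped FBS medium, BG1-Luc-4E2 cells were seeded, left 24 h at 37 C, co-treated with compounds and 17beta-estradiol for 21.5 h, then assayed for viability and luciferase.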

| Structure (SMILES) | Potency [1] | Potency [2] | Potency [3] | Potency [4] | Potency [5] | Potency [6] | Potency [7] | Potency [8] | Potency [9] | Potency (Aromatase (Homo sapiens)) | Potency [10] | Potency [11] | outcome [12] | Potency [13] | Potency [14] | Potency [15] | Potency [16] | Potency [17] | Potency [18] | Potency [19] |
| --- | --- | --- | --- | --- | --- | --- | --- | --- | --- | --- | --- | --- | --- | --- | --- | --- | --- | --- | --- | --- |
| CC(=O)C(=O)O | inactive | inactive | inactive | inactive | inactive | inactive | inactive | inactive | inactive | inactive | inactive | – | – | – | – | – | – | – | – | – |
| CN(C)C(=O)Nc1ccc(Cl)c(Cl)c1 | inactive | – | inactive and 54.5 µM (active) | inactive | inactive | inactive | inactive | inactive | inactive | inactive | inactive | inactive | inactive | inactive | inactive | inactive | inactive | inactive | inactive | inactive |
| Nc1ccc([N+](=O)[O-])cc1O | inactive | – | 47.2 µM (active) | 55.5 µM (active) | inactive | 54.5 µM (active) | 36.4 µM (active) | – | – | inactive | 24.3 µM (active) | – | – | – | 48.6 µM (active) | inactive | inactive | inactive | inactive | inactive |
| O=C1c2c(O)cccc2Cc2cccc(O)c21 | inactive | – | inactive | inactive | inactive | inactive | inactive | inactive | inactive | inactive | inactive | – | – | – | inactive | inactive | – | – | – | – |
| Cc1ccc(S(=O)(=O)O)cc1 | inactive | inactive | inactive | inactive | inactive | inactive | inactive | inactive | inactive | – | inactive | – | – | – | – | inactive | – | – | – | – |
| CC(C)NCC(O)c1ccc(O)c(O)c1 (centres undefined) | inactive | inactive and 61.1 µM (active) | 61.1 µM (active) | – | inactive | inactive | inactive | inactive | inactive | inactive | inactive | – | – | – | inactive | inactive | – | – | – | – |
| CC1(C)O[C@@H]2C[C@H]3[C@@H]4CCC5=CC(=O)C=C[C@]5(C)[C@@]4(F)[C@@H](O)C[C@]3(C)[C@]2(C(=O)CO)O1 | inactive | – | inactive | inactive | inactive | inactive | inactive | inactive | inactive | inactive | inactive | – | – | – | inactive | inactive | – | – | – | – |
| NS(=O)(=O)c1cc2c(cc1Cl)NCNS2(=O)=O | inactive | – | inactive | inactive | inactive | inactive | inactive | inactive | inactive | inactive | inactive | – | – | – | inactive | inactive | inactive | inactive | inactive | inactive |
| O=c1[nH]cnc2c1ncn2[C@H]1CC[C@@H](CO)O1 | inactive | inactive | – | inactive and 61.1 µM (active) | inactive | inactive | inactive | inactive | inactive | inactive | inactive | – | – | – | inactive | inactive and 1.31 µM (active) | inactive | inactive | inactive | inactive |
| NC(=O)c1cccnc1 | inactive | inactive | inactive | inactive | inactive | inactive | – | inactive | inactive | inactive | inactive | – | – | – | – | – | inactive | inactive | inactive | inactive |
| Cn1c(=O)c2c(ncn2C)n(C)c1=O | inactive | – | inactive and 49.2 µM (active) | inactive and 49.2 µM (active) | inactive | – | inactive | inactive | inactive | inactive | inactive and 55.1 µM (active) | – | – | – | – | – | – | – | – | – |
| O=C(O)CC(O)C(=O)O (centres undefined) | inactive | – | inactive | inactive | inactive | inactive | inactive | inactive | inactive | inactive | inactive | – | – | – | – | – | – | – | – | – |
| CS(=O)(=O)OCCCCOS(C)(=O)=O | inactive | – | inactive | inactive | inactive | inactive | inactive | inactive | inactive | inactive | inactive | – | – | – | – | – | inactive | inactive | 11.9 µM (active) and inactive | inactive |
| COc1cccc(O)c1O | inactive | – | 25.3 µM (active) | – | – | inactive | inactive | inactive | – | 35.7 µM (active) | – | – | – | – | – | inactive | – | 50.7 µM [activator] (active) | inactive | inactive |
| CC/C(=C(\c1ccccc1)c1ccc(OCCN(C)C)cc1)c1ccccc1 | – | – | – | – | 13.9 µM (active) and 15.5 µM (active) and 11.1 µM (active) | – | – | 48.9 µM (active) and 49.4 µM (active) and 49 µM (active) | inactive | – | 27.3 µM (active) [middle of 5 runs] | – | – | – | 8.63 µM (active) [middle of 5 runs] | inactive | – | – | – | – |
| C[C@](N)(Cc1ccc(O)c(O)c1)C(=O)O | inactive | – | inactive and 61.6 µM (active) and 60.9 µM (active) | inactive and 60.9 µM (active) | inactive | inactive | inactive | inactive | inactive | inactive | inactive | – | – | – | – | inactive | – | – | – | – |
| CN[C@H]1CC[C@@H](c2ccc(Cl)c(Cl)c2)c2ccccc21 | inactive | – | 8.41 µM (active) | 7.5 µM (active) | 23.9 µM (active) | – | 9.44 µM (active) | – | inactive | – | – | – | – | – | 6.68 µM (active) | – | – | inactive | – | – |
| Oc1ccccc1 | inactive | – | inactive | inactive | inactive | inactive | inactive | inactive | inactive | inactive | inactive | – | – | – | – | – | – | – | – | – |
| NC(=O)n1c(O)c(C(=O)c2cccs2)c2cc(Cl)ccc21 | inactive | – | – | – | inactive | inactive | – | inactive | – | – | inactive | – | – | – | 29.8 µM (active) | – | 21.3 µM [inconclusive] (active) | inactive | – | 29.8 µM (active) |
